IL-1B inflam inh: blocks inflammasome-driven IL-1 beta release. THP-1 LPS/ATP IL-1B secretion, AlphaLISA, 16 h; stronger effect = lower value. activity change, % at 57.5 µM. hit rate 4.7% among 360,000. AID 743279; in the data active means activity change below about -50%; inconclusive means mostly about -30% to -49%
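Secreted IL-1B measured by AlphaLISA bead assay after 16 h compound exposure of THP-1 cells; compounds (final up to 57.5 uM) added 1 h before LPS (250 ng/mL) and ATP (1.25 mM) stimulation; lower signal means less secretion.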
ALOX12 inh: blocks human arachidonate 12S-lipoxygenase. hit rate 1.1% among 580,000. purified 12hLO, xylenol orange hydroperoxide absorbance. Potency, µM (titrated, usually from 108 µM), most hits filed as inhibitors. P18054. AID 1671190
Target sequence (P18054 whole entry, looked up): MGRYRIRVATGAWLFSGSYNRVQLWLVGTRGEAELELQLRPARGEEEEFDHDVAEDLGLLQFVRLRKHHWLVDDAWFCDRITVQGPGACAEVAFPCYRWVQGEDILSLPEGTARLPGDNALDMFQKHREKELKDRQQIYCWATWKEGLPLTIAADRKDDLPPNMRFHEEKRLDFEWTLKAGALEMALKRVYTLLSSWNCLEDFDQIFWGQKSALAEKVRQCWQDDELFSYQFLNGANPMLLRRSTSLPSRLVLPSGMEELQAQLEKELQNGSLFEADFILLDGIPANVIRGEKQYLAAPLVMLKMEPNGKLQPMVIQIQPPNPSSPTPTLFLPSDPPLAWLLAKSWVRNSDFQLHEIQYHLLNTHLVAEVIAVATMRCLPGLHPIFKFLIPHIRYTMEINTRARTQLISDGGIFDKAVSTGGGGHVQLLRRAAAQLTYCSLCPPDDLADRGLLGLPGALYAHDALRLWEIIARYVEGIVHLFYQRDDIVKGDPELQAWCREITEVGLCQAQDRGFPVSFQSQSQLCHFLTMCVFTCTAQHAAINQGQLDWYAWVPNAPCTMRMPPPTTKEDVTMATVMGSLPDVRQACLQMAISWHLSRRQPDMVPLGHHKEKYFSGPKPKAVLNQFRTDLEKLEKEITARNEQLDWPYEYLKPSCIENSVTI
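Purified human 12hLO at 150 nM in 25 mM Hepes, 0.01% Triton X-100, pH 7.0, preincubated 15 min at room temperature with compound. Reaction started with 40 uM arachidonic acid, 30 min at room temperature. Hydroperoxide measured by Fe-xylenol orange, 573/405 nm absorbance ratio.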
HT1080 IDH1KD tx: HT-1080 IDH1 knockdown cell toxicity (counter line) | HT-1080 IDH1 knockdown viability, ATP luminescence, 48 h | Potency, µM (series often up to 46.1 µM), hits mostly cytotoxic | hit rate 2% among 360,000
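Assay cells: HT-1080 with IDH1 knockdown, 750 per well, RPMI/5% FBS. Exposure: 48 h at 37 °C following 2 h pre-incubation. Read: CellTiter-Glo luminescence; fitted concentration-response, curve class assigned.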
DT40 TDP1 no CPT: qHTS for Inhibitors of human tyrosyl-DNA phosphodiesterase 1 (TDP1): qHTS in cells in absence of CPT | DT40 Tdp1-/- hTDP1 cells, no CPT, ATP luminescence, 48 h | hit rate 15% among 420,000 | Potency, µM (titrated, usually from 46.2 µM), most hits filed as inhibitors; further: nearly all actives have a fitted effect of over 55% in size
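Luminescent ATP content (CellTiter-Glo) served as the growth readout. Knockout chicken DT40 cells expressing human TDP1 were exposed to compounds without camptothecin for a minimum 48 hr at 37 °C.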
DT40 TDP1 CPT: growth inhibition of DT40 Tdp1-/-;hTDP1 cells with camptothecin (screen for TDP1 inhibitors). chicken DT40 Tdp1-/-;hTDP1 cells + 20 nM CPT, ATP luminescence, 48 h. Potency, µM (doses to about 46.2 µM), actives largely listed as inhibitors. hit rate 12% among 420,000. AID 686979; further: nearly all actives have a fitted effect of over 55% in size
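Chicken DT40 Tdp1-/- cells stably complemented with human TDP1 were seeded at 400 cells/well in medium containing 20 nM camptothecin, exposed to pin-transferred compounds, and grown at 37 °C for at least 48 hr. Viability was read as ATP luminescence.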
HT1080NT lethal: kills 2HG-producing HT-1080-NT fibrosarcoma cells. HT-1080-NT fibrosarcoma viability, CellTiter-Glo ATP luminescence, 48 h. Potency, µM (highest dose often 46.1 µM), most hits filed as cytotoxic. hit rate 1.6% among 360,000;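 further: NT is the 2HG producing partner of a matched IDH1 knockdown line; nearly all actives have a fitted effect of over 55% in size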
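Toxicity toward the 2HG-producing NT line was scored as %Activity, normalised to DMSO and no-cell wells, from CellTiter-Glo luminescence after 48 hours' treatment.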
Hits are given with their value; i = inactive; ? = inconclusive; nt = no result shown; ! = not active in a repeat; [ ] = dose if it differs, or a comment. Only a selection was taken, and hits are over-represented in it overall. Unless noted, the call rests on the fitted dose curve; in most records, active means well fitted curve in the direction sought with a large enough effect; inconclusive means small, poorly fitted or top-dose-only effect, or another doubt; inactive means no such curve, though single readings can be large; an effect the other way counts as inactive or inconclusive.

SMILES | IL-1B inflam inh | ALOX12 inh | HT1080 IDH1KD tx | DT40 TDP1 no CPT | DT40 TDP1 CPT | HT1080NT lethal
CC(C)(O)c1cn(C[C@H]2CC3CCN2C[C@@H]3C(=O)NCc2ccco2)nn1 (some centres not stated) | nt | i | nt | nt | nt | nt
CC[C@H](OC(C)=O)C(C[C@H](C)N(C)C)(c1ccccc1)c1ccccc1 | nt | i | ? | 23µM | ? | ?
COc1ccc(NC(=S)Nc2ncccc2C)c(OC)c1 | -78 | ? | 10µM | ? | i | 7.1µM
CC(=NCc1ccco1)c1c(O)n(C)c(=O)n(C)c1=O | i | i | i | i | i | i
CC(C)CCNC(=O)Cn1c(=O)oc2cc(S(=O)(=O)N3CCc4ccccc43)ccc21 | i | i | i | ? | ? | i
CC/C(=N\Nc1ccccc1)c1c(O)[nH]c(=O)[nH]c1=O | i | ? | 3.3µM | i | i | ?
COc1ccccc1N=c1scc(-c2ccc(S(=O)(=O)N3CCCC3)cc2)n1C | nt | i | nt | 2.9µM | 5.2µM | nt
Cc1ccc2c(n1)N(C)[C@H](CO)CCN(CCC(C)C)C2 | nt | i | nt | nt | nt | nt
COc1ccc(OCC(=O)N2CCN(C3CCC(c4ccccc4)CC3)CC2)cc1 (configuration not stated) | i | ? | i | 18.4µM | ? | i
O=C1CCN(C(=O)CNC(=O)Cc2ccccc2)CC1 | i | i | i | i | i | i
Cc1cc2c(C(C)C)c(O)c(O)c(C=O)c2c(O)c1-c1c(C)cc2c(C(C)C)c(O)c(O)c(C=O)c2c1O | nt | 1.09µM! | nt | 5.8µM | 5.8µM | nt
CCOc1ccc(C(=O)OC2CC3CCC(C2)N3C)cc1 (configuration not stated) | i | i | i | ? | i | i
CCCS(=O)(=O)N1CC(COC)C2(CCNCC2)C1 (configuration not stated) | nt | i | nt | nt | nt | nt
O=C1NCCCCCN[C@H]2CCC[C@@H]12 | nt | i | nt | nt | nt | nt
C=C[C@H]1CN2CC[C@H]1C[C@@H]2CNS(=O)(=O)c1ccc(OC)cc1 | nt | i | nt | nt | nt | nt
COc1ccc2c(c1)C1(CCN(C(=O)C(C)C)C1)C(=O)N2C (configuration not stated) | nt | i | nt | nt | nt | nt
O=C(COc1ccccc1)N1CCN(Cc2c[nH]c3ccccc23)CC1 | i | i | i | 8.2µM | 3.66µM | i
COC(=O)C1=C(c2cccc(OCc3ccccc3)c2)C[C@@H]2CC[C@H]1N2C(=O)NC1CCN(Cc2ccccc2)CC1 | -63 | i | ? | 6.5µM | 6.5µM | 23µM
CN(C(=O)CNC(=O)OCc1ccccc1)c1ccc(Br)cc1C(=O)c1ccccc1Cl | i | i | ? | 2.3µM | 3.3µM | ?
CC1=NOC2(CCN(CCC(C)C)C2)C1 (configuration not stated) | nt | i | nt | nt | nt | nt
O=C(Nc1ccc(Cl)cc1)N1CC2CC(C1)c1cccc(=O)n1C2 (configuration not stated) | i | i | i | i | i | i
COC(=O)C1=C(c2ccc(OCc3ccccc3)cc2)C[C@@H]2CC[C@H]1N2C(=O)NCc1ccc(OC)c(OC)c1 | i | i | i | 23.1µM | 18.4µM | i
O=[N+]([O-])c1ccc(NCc2ccc(Cl)cc2)c2ccncc12 | -57 | i | i | 21µM | 23µM | i
COC(=O)C1=C(c2ccccc2)C[C@@H]2CC[C@H]1N2C(=O)NC1CC1 | i | i | i | nt | i | i
O=C1NC(=S)NC(=O)C1=Cc1c(Cl)cccc1Cl | -99 | ? | i | 16µM | 10µM | i
SMILES | IL-1B inflam inh | ALOX12 inh | HT1080 IDH1KD tx | DT40 TDP1 no CPT | DT40 TDP1 CPT | HT1080NT lethal
COc1cc2c(cc1OCc1ccncc1)NC(=O)C21CCN(CC2CC2)CC1 | nt | i | nt | nt | nt | nt
CN1CC(C(=O)c2ccc(Cl)cc2)C(c2ccc(N(C)C)cc2)C1 (configuration not stated) | ? | i | i | ? | 20.6µM | i
Cc1c(CCNS(=O)(=O)c2ccccc2)sc2nc(-c3ccc(Cl)cc3)nn12 | nt | i | nt | 9.2µM | 7.3µM | nt
CC(=NCCC(c1ccccc1)c1ccccc1)c1c(O)n(C)c(=O)n(C)c1=O | i | i | i | 13µM | 21µM | i
COc1cccc(NC(=O)CCc2nc(-c3ccc(C(C)(C)C)cc3)no2)c1 | nt | i | nt | ? | ? | nt
CC[C@H](C)[C@H]1O[C@]2(C=C[C@@H]1C)C[C@@H]1C[C@@H](C/C=C(\C)[C@@H](O[C@H]3C[C@H](OC)[C@@H](O[C@H]4C[C@H](OC)[C@@H](O)[C@H](C)O4)[C@H](C)O3)[C@@H](C)/C=C/C=C3\CO[C@@H]4[C@H](O)C(C)=C[C@@H](C(=O)O1)[C@]34O)O2 | nt | nt | nt | 16.4µM | ? | nt
CCC(=O)O[C@H]1CC[C@H]2[C@@H]3CCC4=CC(=O)CC[C@]4(C)[C@H]3CC[C@]12C | -72 | i | nt | ? | ? | nt
O=C(NCc1cccnc1)c1cn(Cc2ccccc2)c2ccccc12 | nt | i | nt | nt | nt | nt
C=CCNC(=O)CSC(c1ccc(F)cc1)c1ccc(F)cc1 | nt | i | nt | nt | nt | nt
N#CC(C#N)=Cc1cccn1-c1ccc(Br)cc1 | nt | i | nt | nt | nt | nt
CCCc1[nH]nc2c1C(c1ccc(OC)c(Cn3nnc4ccccc43)c1)C(C#N)=C(N)O2 (configuration not stated) | i | nt | i | ? | 25.9µM | i
FC(F)(F)CN1C2CCC1CN(c1cncnc1)C2 | nt | i[12.5 µM] | nt | nt | nt | nt
O=C1CN=C(c2ccccc2)c2ccccc2N1Cc1ccc(C(F)(F)F)cc1 | i | i | i | ? | 22µM | i
CC(NC(C)(C)C)C(=O)c1cccc(Cl)c1 (configuration not stated) | i | i | i | 16.4µM! | i | i
COC(=O)C1=C(c2cccc(OCc3ccccc3)c2)C[C@@H]2CC[C@H]1N2C(=O)NCCCc1ccccc1 | i | i | i | ? | ? | i
COc1cccc(NC(=O)c2ccc3c(=O)n4nc(Nc5ccccc5OC)sc4nc3c2)c1 | nt | i | nt | 4.6µM | 5.8µM | nt
COC(=O)C1=C(c2ccc(-c3ccccc3)c(F)c2)C[C@@H]2CC[C@H]1N2C(=O)NC1CC1 | ? | i | i | 9.2µM | 4.1µM | i
O=C1c2ccccc2NC2(c3ccccc3)c3ccccc3-n3nncc3CN12 (configuration not stated) | nt | i | nt | nt | nt | nt
CCCCOc1ccc(CN2C(=O)C(=O)c3cc(C)ccc32)cc1OC | nt | ? | nt | 0.731µM | 1.03µM | nt
Cc1ccc2c(n1)N(C)[C@H](CO)CCN(CC(C)(C)C)C2 | nt | i | nt | nt | nt | nt
COc1ccc2[nH]c(C)c(CCNCc3cc(OC)c(OC)c(OC)c3)c2c1 | i | i | i | i | ? | i
C=C(C)C1Cc2c(ccc3c(=O)c4c(oc23)COc2cc(OC)c(OC)cc2-4)O1 (configuration not stated) | nt | i | nt | i[9.04 µM] | i[9.04 µM] | nt
CC12CCC3c4ccc(OP(=O)(N5CC5)N5CC5)cc4CCC3C1CCC2=O (configuration not stated) | i | i | i | 13µM | 14.6µM | i
CCN(CC)P(=S)(c1c(C)nc2ccccn12)c1c(C)nc2ccccn12 | i | i | ? | ? | 26µM | i
O=C(C[C@@H]1NCCC[C@@H]1O)Cn1cnc2ccccc2c1=O | nt | i | nt | nt | nt | nt
O=C1NC(=S)NC(=O)C1=Cc1cccc2cc3ccccc3cc12 | -99 | i | ? | 2.6µM | 5.2µM | ?

Bioassay records from PubChem.
